# Assay outcomes (PubChem BioAssay)
# An excerpt weighted towards active compounds, which were near 2.4% of everything screened.
# POLI inh: blocks human DNA polymerase iota activity; Q9UNA4; Pol iota fluorescent replication assay, 10 min; Potency, µM (top dose mostly 115 µM), without a hit: at the highest dose activity, negative = inhibition, hits mostly inhibitors; actives 1% (n = 390,000)
#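 Fluorescent replication assay read twice, at 0 min and 10 min after adding 50 nM (final) substrate. Enzyme (10 nM) and compounds were first incubated 15 min at room temperature; enzyme-free buffer wells were negative controls.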
# Pol beta inh: inhibitors of human DNA polymerase beta; Pol beta primer extension/strand displacement, fluorescence kinetic; Potency, µM (series often up to 114 µM), without a hit: top-dose activity change, negative = inhibition, most hits filed as inhibitors; actives 1.3% (n = 340,000); AID 485314; further: on the % scale 0 is the no-effect control and ±100 the full control effect
#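 Enzyme-only controls used 10 nM Pol beta; buffer lacking enzyme served as negative control. Compound preincubated 15 min, then 50 nM substrate added; 0 and 10 min reads at room temperature.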
# Pol eta inh: blocks human DNA polymerase eta activity; Q9Y253; recombinant Pol eta, fluorescent DNA replication assay; Potency, µM (top dose mostly 114 µM), without a hit: top-dose activity change, negative = inhibition, hits mostly inhibitors; actives 1.2% (n = 390,000); further: on the % scale 0 is the no-effect control and ±100 the full control effect
# Target sequence (Q9Y253 whole entry, looked up): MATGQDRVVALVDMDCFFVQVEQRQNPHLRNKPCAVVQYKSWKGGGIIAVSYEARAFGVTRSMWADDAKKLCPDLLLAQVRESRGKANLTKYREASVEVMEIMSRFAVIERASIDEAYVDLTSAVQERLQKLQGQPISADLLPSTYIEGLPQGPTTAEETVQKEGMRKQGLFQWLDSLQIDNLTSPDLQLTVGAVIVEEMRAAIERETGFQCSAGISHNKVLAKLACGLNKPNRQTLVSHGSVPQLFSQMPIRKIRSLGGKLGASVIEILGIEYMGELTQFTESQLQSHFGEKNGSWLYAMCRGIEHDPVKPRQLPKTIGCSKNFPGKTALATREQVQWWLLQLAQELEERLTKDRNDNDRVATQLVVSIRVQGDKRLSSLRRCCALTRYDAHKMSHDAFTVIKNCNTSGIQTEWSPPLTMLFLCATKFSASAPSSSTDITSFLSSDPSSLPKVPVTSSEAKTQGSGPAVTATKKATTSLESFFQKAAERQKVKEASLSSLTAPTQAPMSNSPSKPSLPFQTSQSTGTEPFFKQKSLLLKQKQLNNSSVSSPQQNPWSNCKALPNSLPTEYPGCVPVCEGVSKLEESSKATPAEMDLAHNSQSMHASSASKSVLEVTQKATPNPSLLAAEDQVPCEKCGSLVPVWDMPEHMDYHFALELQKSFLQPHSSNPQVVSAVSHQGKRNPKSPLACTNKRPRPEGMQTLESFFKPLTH
#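 Fluorescent replication assay: 50 nM final substrate added after a 15 min room-temperature compound preincubation with 10 nM enzyme. Signal taken at 0 min and again at 10 min.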
# Tb PGK inh: blocks T. brucei phosphoglycerate kinase; P07378; actives 0.043% (n = 380,000); Potency, µM (top dose mostly 57.5 µM), without a hit: at the top dose activity change, negative = inhibition, actives largely listed as inhibitors; PGK/GAPDH coupled, Kinase-Glo luminescence, 60 min; further: on the % scale 0 is the no-effect control and ±100 the full control effect; nearly all actives have a fitted effect of over 60% in size
#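 Recombinant glycosomal PGK reaction used 1,3-bisphosphoglycerate generated in-well by GAPDH (100nM final) in 100mM TEA pH 7.6, 5mM MgCl2, 0.01% Tween-20. After 60 minutes at room temperature, ATP was read by Kinase-Glo Plus luminescence end-point.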
# Pol kappa inh: inhibitors of human DNA polymerase kappa; actives 0.53% (n = 400,000); purified Pol kappa, fluorescent DNA synthesis assay, 10 min; AID 588579; Potency, µM (doses to about 107 µM), for inactives: at the top dose activity, negative = inhibition, hits mostly inhibitors; Q9UBT6; further: on the % scale 0 is the no-effect control and ±100 the full control effect
#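 Fluorescent qHTS in 1536-well format: enzyme (10 nM) and compound sat 15 min at room temperature before 50 nM substrate (final) was added. Signal taken at 0 and 10 min; no-enzyme buffer wells were negative controls.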
# FEN1 inh: inhibitors of human flap endonuclease 1; Recombinant FEN1 flap cleavage, fluorescence, 15 min; Potency, µM (series often up to 114 µM), without a hit: top-dose activity change, negative = inhibition, actives largely listed as inhibitors; actives 0.35% (n = 390,000); further: on the % scale 0 is the no-effect control and ±100 the full control effect; nearly all actives have a fitted effect of over 65% in size
#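 Concentration–response screening of FEN1 (10 nM): 15 min compound preincubation at room temperature, reaction started with 50 nM substrate and read at 0 and 15 min. Corrected, normalized data were fitted by a four-parameter Hill equation.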
# Numbers without * were called inactive; i = inactive; ? = inconclusive; / = no result shown; ! = a repeat was not active; [ ] = another dose, or the depositor's remark. The call rests on the fitted dose curve; in most records, active means well fitted curve in the direction sought with a large enough effect; inconclusive means small, poorly fitted or top-dose-only effect, or another doubt; inactive means no such curve, though single readings can be large; an effect the other way counts as inactive or inconclusive. Potency means the concentration at half of the fitted maximal effect.
SMILES,POLI inh,Pol beta inh,Pol eta inh,Tb PGK inh,Pol kappa inh,FEN1 inh
Cc1ccc(C(=O)NCC(=O)OCN2C(=O)c3ccccc3C2=O)cc1C,18%,/,-13%,1%,-6%,-1%
O=C(CCCn1c(=O)c2ccccc2n(Cc2ccc(F)cc2Cl)c1=O)NCCc1ccc(Cl)cc1,16%,-2%,-4%,0%,4%,15%
CC(C)(C)NC(=O)CSc1nnc(-c2ccccc2)c(-c2ccccc2)n1,0%,1%,-11%,/,-2%,8%
O=S(=O)(Nc1cccc2ccccc12)c1cccc2ccccc12,5%,/,/,/,-18%,-22%
COc1ncc2nc(-c3ccccc3)c(=O)n(C)c2n1,/,/,/,/,0%[60.1 µM],/
O=C(O)c1cnn2c1C(=O)N(Cc1cccs1)CC2,9%,20µM*,32µM*,?,7%,-3%
CC(C)NC(=O)c1ccc2c(c1)nc1n2CCCCC1,-8%,2%,12%,-2%,-7%[60.1 µM],3%
COc1ccc(CCNC(=O)c2cc(Nc3ccccc3)nc3ccccc23)cc1OC,79µM*,4%,-7%,-5%,-16%[60.1 µM],-7%
CCN(CC)C1=N/C(=C\c2ccco2)C(=O)N1c1ccccc1,-26%,-10%,-4%,-8%,-12%,-5%
Cc1ccnc(NS(=O)(=O)c2ccc(N3C(=O)c4ccccc4C3=O)cc2)n1,11%,28%,-16%,-18%,-3%,-1%
COc1ccc(/C=N/c2nc3ccccc3n2C)cc1OC,19%,79µM*,-13%,-27%,1%,-16%
COc1cccc(CNC(=O)C2CCN(c3ncnc4c3nc3n4CCCCC3)CC2)c1,?,100µM*!,-3%,-11%,-21%,-15%
CC(=O)N1c2ccc(S(=O)(=O)N3CCCCCC3)cc2CC1C(=O)NCc1ccccc1 (configuration not stated),9%,14%,-10%,-3%,-10%[60.1 µM],-5%
CCOc1cc(C2C(C#N)=C(N)Oc3n[nH]c(-c4ccccc4)c32)ccc1O (configuration not stated),25µM*,37%,1%,i,-2%,-17%
Cc1ccc(C(=O)Cn2c3c(sc2=N)CCCC3)cc1,/,/,/,/,0%[19.4 µM],/
O=C(CSc1ccc2c(c1)OCCO2)NCc1ccco1,?,40µM*,?,1%,?,-11%
Cc1cc(NC(=O)CN2CCC(C)CC2)nc2c1c(=O)oc1ccccc12,?,-1%,-17%,6%,89µM*,17%
Cc1ccc(C2CC(=O)N(Cc3ccccc3)c3c2c(C)nn3-c2nc(C)cc(C)n2)cc1 (configuration not stated),16%,7%,-17%,-15%,-3%,-2%
CCc1nnc(NS(=O)(=O)c2ccc(NC(=S)NC(=O)/C=C/c3ccc(C(C)C)cc3)cc2)s1,25µM*,45µM*,45µM*,/,-14%,?
CCOc1ccc(C(=O)c2oc3ccccc3c2NC(=O)Cc2coc3ccc(CC)cc23)cc1,15%,-22%,-27%,-8%,-5%,-5%
CCN(CC)c1ccc(NC(=O)CSc2nc(C)cc(=O)[nH]2)cc1,?,4%,-5%,8%,-17%,-1%
CCN=c1scc(C)n1/N=C/c1cc(Br)c(O)c(Br)c1,-3%,?,?,-8%,-24%,11%
CC(=O)Nc1ccc(NC(=O)CSc2cn(CC(=O)N(C(C)C)C(C)C)c3ccccc23)cc1,35%,18%,-3%,-8%,-4%,-5%
O=C1CSC(=S)N1Nc1ccccc1,32µM*,/,-9%,-8%,-6%,9%
Cn1cc(S(=O)(=O)N2CCOCC2)cc1C(=O)Nc1ccc(Cl)c(C(F)(F)F)c1,22%,2%,-14%,6%,-9%,15%
SMILES,POLI inh,Pol beta inh,Pol eta inh,Tb PGK inh,Pol kappa inh,FEN1 inh
Cc1cc(OCC(=O)Nc2ccc(CN3CCOCC3)cc2)c2c(C)cc(=O)oc2c1,50µM*,23%,4%,1%,-39%,25%
O=C(NCc1ccco1)c1cc2nc(-c3ccc4c(c3)OCO4)cc(C(F)(F)F)n2n1,-5%,79µM*,7%,-5%,-30%,-4%
Cc1ccc(NC(=S)/C(C#N)=C2/Nc3ccccc3S2)cc1,/,/,40µM*,-18%,/,/
CCOc1ccccc1N(CC(=O)NCCSCc1ccco1)S(=O)(=O)c1ccccc1,?,28µM*,?,1%,?,1%
CCN(CC)/[N+]([O-])=N/OCOC(=O)C(C)c1ccc2cc(OC(C)=O)ccc2c1 (configuration not stated),-7%,/,/,/,9%,-6%
CC1(C)Cc2c(C#N)c(NCCc3ccccc3)nc(-c3ccco3)c2CO1,79µM*,16%,89µM*,-2%,-2%,5%
COc1ccc(NC(=O)c2ccc3c(c2)C(=O)N(Cc2ccncc2)C3=O)cc1S(N)(=O)=O,32µM*,/,?,-7%,-10%,-35%
COc1cc([C@H]2c3cc4c(cc3[C@@H](O)[C@@H]3COC(=O)[C@H]23)OCO4)cc(OC)c1OC,/,/,/,/,-4%[12 µM],/
O=C(O)CN1C(=O)/C(=C\c2ccccc2OCc2ccc(F)cc2)SC1=S,?,?,?,-8%,-27%,-16%
CC(C)(C)c1ccc(C(=O)O/N=C(\N)c2ccccn2)cc1,54%,5%,-23%,-10%,-7%,-10%
Cc1c(C(=O)OC2CCCC2)[nH]c2c1C(=O)CC(c1ccco1)C2 (configuration not stated),?,?,?,-16%,?,-2%
O=C1Nc2ccc(S(=O)(=O)NCc3ccco3)c3cccc1c23,40µM*,/,20µM*,-10%,-43%,-23%
CCCN1CNc2c(c(=O)[nH]c(=S)n2CCc2ccc(Cl)cc2Cl)C1,-10%,/,/,/,-4%,-12%
CC1=NN(c2nc(-c3ccc(Cl)cc3)cs2)C(=O)C1,?,35µM*,45µM*,-6%,50µM*,?
Cc1nc2scc(C)n2c(=O)c1S(=O)(=O)Nc1ccc(N2CCN(S(C)(=O)=O)CC2)cc1,50µM*,?,?,-8%,-11%,8%
